According to PubChem BioAssay (EPA / NIEHS):
Activity calls are given as the source filed them. The calls were made as follows: active = hit-call score of the fitted dose curve at least 0.9, where 1 is the maximum; inactive = score below 0.9.

Assays:
Details in all cases: mRNA level, 48 h; actives raise or lower the signal
[1] = read-out: ATP-citrate lyase (ACLY), ACLY (gene 47); test: LTEA_HepaRG_ACLY: Life Technologies and Expression Analysis (LTEA) Assay for ATP-citrate lyase (ACLY) using HepaRG (AID 2283466)
Method in brief: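 ACLY expression changes in human HepaRG liver cells are quantified by qRT-PCR after 48 h exposure to test chemicals (maximum 100 uM, half-log steps). Values are fitted in both directions relative to 0.5% DMSO vehicle.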

[2] = read-out: Peroxisomal acyl-coenzyme A oxidase 1 (ACOX1) gene, ACOX1 (gene 51); test: LTEA_HepaRG_ACOX1: Life Technologies and Expression Analysis (LTEA) Assay for Peroxisomal acyl-coenzyme A oxidase 1 (ACOX1) gene using HepaRG (AID 2283467)
Method in brief: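 Human HepaRG hepatic cultures, 48 h treatment with test chemicals up to 100 uM. ACOX1 expression read by qRT-PCR relative to 0.5% DMSO vehicle.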

[3] = read-out: Alkaline Phosphatase, Placental (ALPP) gene, ALPP (gene 250); test: LTEA_HepaRG_ALPP: Life Technologies and Expression Analysis (LTEA) Assay for Alkaline Phosphatase, Placental (ALPP) gene using HepaRG (AID 2283468)
Method in brief: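 ALPP transcript level, measured by qRT-PCR and normalized to three housekeeping genes (ACTB, GAPDH, POLR2A), after 48 h dosing of differentiated HepaRG in serum-free induction medium. Top concentration 100 uM with half-log dilutions (8 points, 0.5% DMSO, duplicates); bidirectional fitting relative to DMSO.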

[4] = read-out: Bcl-2 (BAD) gene, BAD (gene 572); test: LTEA_HepaRG_BAD: Life Technologies and Expression Analysis (LTEA) Assay for Bcl-2 (BAD) gene using HepaRG (AID 2283469)
Method in brief: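 Activity values reflect up- or down-regulation of BAD mRNA in human HepaRG hepatic cells treated 48 h in serum-free medium, with eight-point half-log dosing capped at 100 uM and 0.5% DMSO vehicle.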

[5] = read-out: Bcl-2 (BAX) gene, BAX (gene 581); test: LTEA_HepaRG_BAX: Life Technologies and Expression Analysis (LTEA) Assay for Bcl-2 (BAX) gene using HepaRG (AID 2283470)
Method in brief: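 qRT-PCR read-out of BAX mRNA, normalized to three housekeeping genes, after 48 h chemical exposure of human HepaRG cells in serum-free induction medium; eight-point half-log series, top 100 uM, 0.5% DMSO vehicle; bidirectional fit versus DMSO.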

[6] = read-out: adenosine kinase (ADK) gene, ADK (gene 132); test: LTEA_HepaRG_ADK: Life Technologies and Expression Analysis (LTEA) Assay for adenosine kinase (ADK) gene using HepaRG (AID 2283471)
Method in brief: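 ADK expression quantified by qRT-PCR, normalised to three housekeeping genes, after 48 h exposure of HepaRG cells to eight concentrations (top 100 uM, half-log steps, duplicate, 0.5% DMSO). Up- or down-regulation fitted relative to vehicle.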

[7] = read-out: Alpha-fetoprotein (AFP) gene, AFP (gene 174); test: LTEA_HepaRG_AFP: Life Technologies and Expression Analysis (LTEA) Assay for Alpha-fetoprotein (AFP) gene using HepaRG (AID 2283472)
Method in brief: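 qRT-PCR (Fluidigm TaqMan) readout of AFP transcript, normalized to three housekeeping genes, fitted bidirectionally against 0.5% DMSO baseline. HepaRG cells received chemicals for 48 h in serum-free induction medium, top concentration 100 uM, half-log steps.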

[8] = read-out: Apolipoprotein A-V (APOA5) gene, APOA5 (gene 116519); test: LTEA_HepaRG_APOA5: Life Technologies and Expression Analysis (LTEA) Assay for Apolipoprotein A-V (APOA5) gene using HepaRG (AID 2283474)
Method in brief: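 APOA5 transcript levels were quantified by qRT-PCR, normalized to three housekeeping genes, after 48 h chemical treatment of HepaRG cells (8 points, 100 uM maximum, half-log steps, 0.5% DMSO). Curves fitted in both directions against vehicle.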

[9] = read-out: Apoptosis regulator Bcl-2 (Homo sapiens) (UniProt P10415); test: LTEA_HepaRG_BCL2: Life Technologies and Expression Analysis (LTEA) Assay for Bcl-2 gene using HepaRG (AID 2283475);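 also: BCL2 transcript by TaqMan qRT-PCR normalised to ACTB GAPDH and POLR2A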
Method in brief: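 qRT-PCR read-out (Fluidigm TaqMan) of BCL2 transcript, normalised to three housekeeping genes, after 48 h chemical exposure of HepaRG cells; 8-point half-log series, top 100 uM, 0.5% DMSO vehicle. Gain or loss of signal fitted relative to DMSO baseline.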

Caspase-3 (Homo sapiens) = Caspase-3 (Homo sapiens) (UniProt P42574); test: LTEA_HepaRG_CASP3: Life Technologies and Expression Analysis (LTEA) Assay for cysteine-aspartic acid protease (CASP3) using HepaRG (AID 2283477)
Caspase-3 (Homo sapiens), sequence (P42574 whole entry, looked up): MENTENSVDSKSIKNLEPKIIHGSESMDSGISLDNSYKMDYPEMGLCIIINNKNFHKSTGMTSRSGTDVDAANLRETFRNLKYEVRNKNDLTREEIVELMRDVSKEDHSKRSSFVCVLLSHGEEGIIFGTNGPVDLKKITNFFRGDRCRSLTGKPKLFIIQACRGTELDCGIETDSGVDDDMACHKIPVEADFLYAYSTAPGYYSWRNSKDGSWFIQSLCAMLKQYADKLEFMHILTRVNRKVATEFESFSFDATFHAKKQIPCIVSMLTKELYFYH
Method in brief: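 Expression of CASP3 was quantified by TaqMan qRT-PCR against three housekeeping genes (ACTB, GAPDH, POLR2A), bidirectionally versus 0.5% DMSO. HepaRG cultures received compounds in duplicate, top 100 uM with half-log steps, for 48 h in serum-free induction medium.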

[10] = read-out: cysteine-aspartic acid protease (CASP8), CASP8 (gene 841); test: LTEA_HepaRG_CASP8: Life Technologies and Expression Analysis (LTEA) Assay for cysteine-aspartic acid protease (CASP8) using HepaRG (AID 2283480)
Method in brief: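 Concentration-response in duplicate up to 100 uM (half-log steps, 0.5% DMSO) on differentiated HepaRG cultures for 48 h. Expression change of CASP8 mRNA is determined by TaqMan qRT-PCR with housekeeping-gene normalization.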

[11] = read-out: Cytochrome P450 (CYP2B6), CYP2B6 (gene 1555); test: LTEA_HepaRG_CYP2B6: Life Technologies and Expression Analysis (LTEA) Assay for Cytochrome P450 (CYP2B6) using HepaRG (AID 2283481)
Method in brief: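 CYP2B6 transcript level quantified by qRT-PCR against three housekeeping genes, fitted bidirectionally relative to DMSO. HepaRG cultures received chemicals for 48 h, 8-point half-log series from 100 uM in 0.5% DMSO, duplicate wells, serum-free induction medium.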

[12] = read-out: Cytochrome P450 2C19 (Homo sapiens) (UniProt P33261); test: LTEA_HepaRG_CYP2C19: Life Technologies and Expression Analysis (LTEA) Assay for CYP2C19 using HepaRG (AID 2283482)
Method in brief: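 CYP2C19 transcript levels by qRT-PCR, normalized to three housekeeping genes, in HepaRG cells after 48 h chemical exposure. Eight-point half-log series topping at 100 uM, 0.5% DMSO vehicle. Increases and decreases both fitted against DMSO.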

CYP2C8 (gene 1558) = test: LTEA_HepaRG_CYP2C8: Life Technologies and Expression Analysis (LTEA) Assay for CYP2C8 using HepaRG (AID 2283483)
Method in brief: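 This is a transcriptional endpoint in HepaRG cultures: 48 h exposure, highest concentration 100 uM. CYP2C8 mRNA is quantified by TaqMan qRT-PCR.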

CYP2C9 (gene 1559) = test: LTEA_HepaRG_CYP2C9: Life Technologies and Expression Analysis (LTEA) Assay for CYP2C9 using HepaRG (AID 2283484)
Method in brief: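 Eight-point concentration-response (highest 100 uM, half-log dilutions) in HepaRG cells for 48 h; CYP2C9 expression by qRT-PCR normalized to ACTB, GAPDH, POLR2A. Bidirectional fit, DMSO baseline.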

CYP2E1 (gene 1571) = test: LTEA_HepaRG_CYP2E1: Life Technologies and Expression Analysis (LTEA) Assay for CYP2E1 using HepaRG (AID 2283485)
Method in brief: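 CYP2E1 transcript was measured by TaqMan qRT-PCR in human HepaRG cultures after 48 h chemical exposure (top 100 uM, half-log steps, 0.5% DMSO vehicle). Housekeeping-gene normalization; gain or loss fitted relative to DMSO baseline.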

BCL2L11 (gene 10018) = test: LTEA_HepaRG_BCL2L11: Life Technologies and Expression Analysis (LTEA) Assay for Bcl-2 (BCL2L11) gene using HepaRG (AID 2283473)
Method in brief: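 BCL2L11 transcript levels are measured by Fluidigm qRT-PCR, normalized to three housekeeping genes. HepaRG cultures were plated 48 h, then treated 48 h with test chemical (top 100 uM, half-log, 0.5% DMSO vehicle); curves were fitted bidirectionally against DMSO.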

[13] = read-out: Bcl-2 (BID) gene, BID (gene 637); test: LTEA_HepaRG_BID: Life Technologies and Expression Analysis (LTEA) Assay for Bcl-2 (BID) gene using HepaRG (AID 2283476)
Method in brief: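 HepaRG, 48 h exposure, 8-pt half-log series, top 100 uM, 0.5% DMSO vehicle, duplicates. Readout: BID mRNA by TaqMan qRT-PCR; housekeeping-normalized; bidirectional curve fit vs DMSO baseline.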

[14] = read-out: Cytochrome P450 (CYP1A2), CYP1A2 (gene 1544); test: LTEA_HepaRG_CYP1A2: Life Technologies and Expression Analysis (LTEA) Assay for Cytochrome P450 (CYP1A2) using HepaRG (AID 2283479)
Method in brief: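 CYP1A2 transcript measured by TaqMan qRT-PCR against three housekeeping genes after 48-hour chemical exposure of HepaRG cells. Eight-point half-log series topping at 100 uM in 0.5% DMSO, duplicates; gain or loss fitted relative to vehicle.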

[15] = read-out: Cytochrome P450 (CYP24A1), CYP24A1 (gene 1591); test: LTEA_HepaRG_CYP24A1: Life Technologies and Expression Analysis (LTEA) Assay for Cytochrome P450 (CYP24A1) using HepaRG (AID 2283478)
Method in brief: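 mRNA of CYP24A1 quantified by TaqMan qRT-PCR (ACTB/GAPDH/POLR2A normalization) after 48 h chemical exposure of HepaRG cells, top concentration 100 uM, half-log steps, 0.5% DMSO vehicle, duplicates. Curves fitted bidirectionally against DMSO baseline.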

Measured: AC50

Cytochrome P450 2C19 (Homo sapiens), sequence (P33261 whole entry, looked up): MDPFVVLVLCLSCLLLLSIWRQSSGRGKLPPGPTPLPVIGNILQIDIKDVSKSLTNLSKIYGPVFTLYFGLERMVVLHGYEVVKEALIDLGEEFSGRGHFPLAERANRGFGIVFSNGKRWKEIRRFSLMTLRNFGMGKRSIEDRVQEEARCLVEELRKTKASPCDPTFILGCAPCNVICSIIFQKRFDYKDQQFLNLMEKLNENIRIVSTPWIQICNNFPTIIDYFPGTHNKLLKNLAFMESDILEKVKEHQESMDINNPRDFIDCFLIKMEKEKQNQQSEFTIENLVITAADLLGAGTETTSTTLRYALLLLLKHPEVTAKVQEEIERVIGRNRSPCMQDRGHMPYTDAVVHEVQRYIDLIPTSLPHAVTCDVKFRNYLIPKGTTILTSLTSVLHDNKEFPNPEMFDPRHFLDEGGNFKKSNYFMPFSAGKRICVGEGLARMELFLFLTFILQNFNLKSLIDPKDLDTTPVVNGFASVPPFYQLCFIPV
Apoptosis regulator Bcl-2 (Homo sapiens), sequence (P10415 whole entry, looked up): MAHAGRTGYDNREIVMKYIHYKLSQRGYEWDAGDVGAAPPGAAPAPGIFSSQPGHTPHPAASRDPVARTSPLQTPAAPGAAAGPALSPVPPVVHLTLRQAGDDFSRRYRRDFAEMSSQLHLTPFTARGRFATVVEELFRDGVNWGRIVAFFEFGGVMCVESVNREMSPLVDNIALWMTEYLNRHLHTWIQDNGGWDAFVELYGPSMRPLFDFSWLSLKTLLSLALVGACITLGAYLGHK

CC(C)NC(=O)N1CC(=O)N(c2cc(Cl)cc(Cl)c2)C1=O
inactive: [1] | [3] | [4] | [5] | [6] | [9] | Caspase-3 (Homo sapiens) | [10] | [12] | CYP2C8 (gene 1558) | CYP2C9 (gene 1559)
active: [2] 14.4 µM | [7] 13.2 µM | [8] 22.7 µM | [11] 3.63 µM | CYP2E1 (gene 1571) 13.2 µM

CCN(CC)c1nc(C)cc(OP(=S)(OC)OC)n1
active: [12] 12.1 µM | CYP2E1 (gene 1571) 37.4 µM
inactive: [1] | [2] | [3] | [4] | [5] | [6] | [7] | BCL2L11 (gene 10018) | [8] | [9] | [13] | Caspase-3 (Homo sapiens) | [10] | CYP2C8 (gene 1558) | CYP2C9 (gene 1559)

O=c1n(Cl)c(=O)n(Cl)c(=O)n1Cl
inactive: [1] | [2] | [3] | [4] | [5] | [6] | [7] | BCL2L11 (gene 10018) | [8] | [9] | Caspase-3 (Homo sapiens) | [10] | [12] | CYP2C8 (gene 1558) | CYP2C9 (gene 1559) | CYP2E1 (gene 1571)

O=C(O)c1c(Cl)ccc2cc(Cl)cnc12
inactive: [1] | [2] | [3] | [4] | [6] | [7] | BCL2L11 (gene 10018) | [8] | [9] | [13] | Caspase-3 (Homo sapiens) | [14] | [10] | [12] | CYP2C8 (gene 1558) | CYP2C9 (gene 1559) | CYP2E1 (gene 1571)

CC1(C)CCC(=Cc2ccc(Cl)cc2)C1(O)Cn1cncn1 (configuration not stated)
active: [1] 34 µM | [8] 49.8 µM | [14] 23.3 µM | [12] 5.03 µM | CYP2C8 (gene 1558) 12.6 µM | CYP2E1 (gene 1571) 27.1 µM
inactive: [2] | [3] | [4] | [5] | [6] | [7] | BCL2L11 (gene 10018) | [9] | [13] | Caspase-3 (Homo sapiens) | [15] | [10] | CYP2C9 (gene 1559)

COCC(C)N(C(=O)CCl)c1c(C)csc1C (configuration not stated)
inactive: [1] | [2] | [3] | [4] | [6] | [7] | BCL2L11 (gene 10018) | [8] | [9] | [13] | Caspase-3 (Homo sapiens) | [15] | [10] | [12] | CYP2C8 (gene 1558) | CYP2C9 (gene 1559)
active: CYP2E1 (gene 1571) 64.6 µM

COCc1cnc(C2=NC(C)(C(C)C)C(=O)N2)c(C(=O)O)c1 (configuration not stated)
inactive: [1] | [2] | [3] | [4] | [5] | [6] | [7] | BCL2L11 (gene 10018) | [8] | [9] | Caspase-3 (Homo sapiens) | [10] | [12] | CYP2C8 (gene 1558) | CYP2C9 (gene 1559) | CYP2E1 (gene 1571)

COP(=S)(OC)SCn1nnc2ccccc2c1=O
inactive: [1] | [2] | [3] | [4] | [5] | [6] | [7] | [8] | [9] | [13] | Caspase-3 (Homo sapiens) | [10] | CYP2C8 (gene 1558) | CYP2C9 (gene 1559) | CYP2E1 (gene 1571)
active: [12] 40.9 µM

Nc1cnn(-c2ccccc2)c(=O)c1Cl
inactive: [1] | [2] | [3] | [4] | [5] | [6] | [7] | BCL2L11 (gene 10018) | [8] | [9] | [13] | Caspase-3 (Homo sapiens) | [15] | [10] | [12] | CYP2C8 (gene 1558) | CYP2C9 (gene 1559)
active: CYP2E1 (gene 1571) 9.92 µM

CC(C)N1C(=O)c2ccccc2NS1(=O)=O
inactive: [1] | [2] | [3] | [4] | [5] | [6] | [7] | [8] | [9] | Caspase-3 (Homo sapiens) | [15] | [10] | [12] | CYP2C8 (gene 1558) | CYP2C9 (gene 1559) | CYP2E1 (gene 1571)
active: [11] 50 µM

Cc1nc(N(C)C)nc(OC(=O)N(C)C)c1C
inactive: [1] | [2] | [3] | [4] | [5] | [6] | [7] | BCL2L11 (gene 10018) | [8] | [9] | [13] | Caspase-3 (Homo sapiens) | [14] | [10] | CYP2C9 (gene 1559) | CYP2E1 (gene 1571)
active: [12] 19.7 µM | CYP2C8 (gene 1558) 9.92 µM
